{"source": "PubChem BioAssay AID463195", "about": "(Sanford-Burnham Center for Chemical Genomics, 2010)", "note": "Out of some 330,000 compounds screened, about 4,600 (1.4%) were called active. This excerpt belongs to a sample that is enriched for actives. Unmarked numbers belong to inactive results.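 How the source made its calls: active means inhibition of 40% or more at the single tested concentration; inactive means the rest.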", "data": [{"experiment": "wild-type TIM10 yeast growth inhibition – luminescence, uHTS, counter-screen for tim10-1 yeast inhibitor project, primary screen (AID 463195);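 further: wild-type TIM10 isogenic control strain grown at permissive 25 °C; 0% = DMSO yeast wells and 100% = minimal medium wells without yeast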", "settings": "S. cerevisiae TIM10 strain growth, BacTiter-Glo luminescence, 24 h; at 10 µM; hits give high values", "values": [{"smiles": "c1ccc(C2=Nc3cccc4cccc(c34)N2)cc1", "inhibition": "42.2% (active)"}, {"smiles": "COc1cc(NS(=O)(=O)c2ccc3ccccc3c2)c2ncccc2c1", "inhibition": "9.71%"}, {"smiles": "COC(C[C@@H]1O[C@@H]1C(=O)[C@@H](C)OCc1ccccc1)OC", "inhibition": "3.69%"}, {"smiles": "O=C(CSc1cccc[n+]1[O-])c1ccc(-c2ccccc2)cc1", "inhibition": "42% (active)"}, {"smiles": "COc1ccc(/C(N)=N/OC(=O)Cc2ccccc2)cc1", "inhibition": "21.6%"}, {"smiles": "O=S(=O)(Nc1cccc(Oc2ccc(Cl)cc2)n1)c1ccc(F)cc1", "inhibition": "37.9%"}, {"smiles": "O=C(CCN1CCN(c2ccccc2)CC1)NNC(=S)Nc1ccccc1", "inhibition": "1.6%"}, {"smiles": "N#Cc1ccc(C(=O)Nc2nc(-c3cccs3)c(C(=O)C(F)(F)F)s2)cc1", "inhibition": "9.92%"}, {"smiles": "CC(C)(C)OC(=O)C[C@@H]1C/C=C\\C[C@@H](CC(=O)NCCO)C(=O)N[C@H](Cc2c[nH]c3ccccc23)COC1=O", "inhibition": "-3.29%"}, {"smiles": "COC(=O)CNc1nc(Cl)nc(N2CCC(C)CC2)n1", "inhibition": "-3.85%"}, {"smiles": "CCCn1nc(C(=O)NNC(=O)CCOc2ccccc2OCC)c2ccccc2c1=O", "inhibition": "13.7%"}, {"smiles": "O=C(Nc1nnc(SCc2c(Cl)cccc2Cl)s1)c1cccc([N+](=O)[O-])c1", "inhibition": "-29.2%"}, {"smiles": "Cc1no[n+]([O-])c1COc1ccccc1/C=C1\\NC(=S)NC1=O", "inhibition": "-3.3%"}, {"smiles": "CC1=NNC(=O)C1Cc1c(Cl)cccc1Cl", "note": "(stereo not drawn)", "inhibition": "13.4%"}, {"smiles": "O=C(NCCc1c[nH]c2ccccc12)c1cccc(Br)c1", "inhibition": "4.34%"}, {"smiles": "O=C(O)c1cccc(NC(=S)N/N=C/c2c[nH]c3ccccc23)c1", "inhibition": "11.4%"}, {"smiles": "O=C(OCc1cc2ccccc2[nH]c1=O)c1cccnc1", "inhibition": "-6.32%"}, {"smiles": "COc1cc(C=NNC(=O)c2cccnc2)ccc1OC(=O)c1ccccc1F", "inhibition": "7.06%"}, {"smiles": "O=C(Nc1ccc(NC(=O)c2cccs2)cn1)c1ccco1", "inhibition": "49.1% (active)"}, {"smiles": "CC(C)(C)c1nnc(NC(=O)C2c3ccccc3Oc3ccccc32)s1", "inhibition": "29.5%"}, {"smiles": "CCn1c(C)cc(=O)cc1-c1ccc(Cl)cc1", "inhibition": "-2.03%"}, {"smiles": "CC(OC(=O)c1ccc2ccccc2n1)C(=O)c1ccccc1", "note": "(stereo not drawn)", "inhibition": "3.19%"}, {"smiles": "CC(=O)c1cccc(NC(=S)N2CCN(S(C)(=O)=O)CC2)c1", "inhibition": "13%"}, {"smiles": "CC(C)c1ccc(S(=O)(=O)N2CCN(C(C)C(=O)NC3CCCC3)CC2)cc1", "note": "(stereo not drawn)", "inhibition": "-30.5%"}, {"smiles": "C/C(=N/NC(=S)Nc1ccccc1)c1ccc2c(c1)OCO2", "inhibition": "43.2% (active)"}, {"smiles": "CCN(CC(=O)Nc1ccc2c(c1)OCCO2)Cc1cc(=O)oc2cc(C)c(C)cc12", "inhibition": "2.82%"}, {"smiles": "O=C(c1ccccn1)c1ncc(C(F)(F)F)cc1Cl", "inhibition": "-12.3%"}, {"smiles": "O=C(Nc1cccc(-n2cnnn2)c1)c1cccnc1", "inhibition": "5.34%"}, {"smiles": "COc1ccc(/C(N)=N/OC(=O)CCCc2ccccc2)cc1", "inhibition": "48.1% (active)"}, {"smiles": "O=c1c(/C=N/O)coc2ccc(Cl)cc12", "inhibition": "-3.79%"}, {"smiles": "COc1cccc(CNC(=O)CCC2CCCN(C(=O)c3ccoc3C)C2)c1", "note": "(stereo not drawn)", "inhibition": "10.1%"}, {"smiles": "C[C@]12CC[C@H](O)CC1=CCC1C2CC[C@@]2(C)C1CC[C@@H]2NC(=O)CCC(=O)O", "note": "(stereo partly drawn)", "inhibition": "-2.58%"}, {"smiles": "Cc1cc(Cl)ccc1OCc1nc(-c2ccncc2)no1", "inhibition": "-5.93%"}, {"smiles": "CCN(CC)CC(=O)c1c[nH]c2ccc(OC)cc12", "inhibition": "-7.94%"}, {"smiles": "O=C(N/N=C/c1cccc(Br)c1)c1ccc(N2CCCC2=O)cc1", "inhibition": "12%"}, {"smiles": "Cc1cc(C)nc(NS(=O)(=O)c2ccc(N/C=C\\C(=O)c3cccs3)cc2)n1", "inhibition": "-1.27%"}, {"smiles": "O=C(COC(=O)c1ccc([N+](=O)[O-])cc1Cl)NC(=O)c1ccccc1", "inhibition": "-3.01%"}, {"smiles": "NS(=O)(=O)c1ccc(NC(=S)Nc2ccc(Br)c(Cl)c2)cc1", "inhibition": "42.9% (active)"}, {"smiles": "COc1cccc(NC(=O)COC(=O)CCOc2ccccc2OC)c1", "inhibition": "30%"}, {"smiles": "CCc1c(C)nc(N)n2c(SCC(=O)NC3CCCCC3)nnc12", "inhibition": "-10.7%"}, {"smiles": "Cc1ccc(C(=O)/C=C/c2c(C)nn(-c3ccccc3)c2Cl)cc1", "inhibition": "29.3%"}, {"smiles": "CCOC(=O)c1cnn(Cc2ccccc2Cl)c1N", "inhibition": "1.13%"}, {"smiles": "CN(CC(=O)Nc1ccc(OC(F)F)cc1)S(=O)(=O)/C=C/c1ccccc1", "inhibition": "15.2%"}, {"smiles": "O=C(NOCc1ccccc1)c1cccc([N+](=O)[O-])c1", "inhibition": "0.85%"}, {"smiles": "Cc1cc(Nc2ccccc2)n(C(=O)c2ccc(N)cc2)n1", "inhibition": "57.7% (active)"}, {"smiles": "O=C(Nc1ccc(C(F)(F)F)cc1)c1cccc(-n2cnnn2)c1", "inhibition": "93% (active)"}, {"smiles": "OC(c1ccccc1)C(CN1CCOCC1)c1ccccc1", "note": "(stereo not drawn)", "inhibition": "3.43%"}, {"smiles": "CS/C(=C\\[N+](=O)[O-])Nc1ccc(C)cc1", "inhibition": "30%"}, {"smiles": "CN(C)c1ccnc2sc(C(=O)c3ccccc3)c(N)c12", "inhibition": "40.4% (active)"}, {"smiles": "COc1ccc(C(=O)COC(=O)c2ccc3ccccc3n2)cc1", "inhibition": "37.3%"}, {"smiles": "S=C(NCC1COc2ccccc2O1)Nc1ccc(Br)cc1", "note": "(stereo not drawn)", "inhibition": "-1.91%"}, {"smiles": "O=C(COC(=O)C1CCCO1)Nc1nc(-c2ccc(F)cc2)cs1", "note": "(stereo not drawn)", "inhibition": "2.65%"}, {"smiles": "COc1ccc2c(c1OC)C(=O)N(c1ccc(O)cc1)C2", "inhibition": "-21.6%"}, {"smiles": "C=CC[C@H](CC(=O)N(CCO)Cc1ccccc1)C(=O)N[C@@H](COC(=O)[C@@H](CC=C)Cc1ccc(F)cc1)Cc1ccccc1", "inhibition": "5.57%"}, {"smiles": "Cc1cc[n+](-c2[nH]c(=O)sc2/C=N/NC(=O)c2ccccc2[O-])cc1C", "inhibition": "2.83%"}, {"smiles": "Cc1cccc(NC(=S)NCc2ccc3[nH]c4c(c3c2)CCCC4)c1", "inhibition": "42.9% (active)"}, {"smiles": "Cc1ccc(-c2nc(COC(=O)c3c(C)noc3C)cs2)cc1", "inhibition": "1.5%"}, {"smiles": "O=C(NC(=S)Nc1cccc2c(O)cccc12)c1cccc(Br)c1", "inhibition": "20.4%"}, {"smiles": "Cc1cccc(NC(=S)NC23CN4CN(CN(C4)C2)C3)c1", "inhibition": "-11.6%"}, {"smiles": "Oc1[nH]c2ccc(Br)cc2c1N=Nc1nn[nH]n1", "inhibition": "6.35%"}, {"smiles": "O=C(NCc1ccccc1)c1ccc(CNc2c(N3CCCC3)c(=O)c2=O)cc1", "inhibition": "2.83%"}, {"smiles": "Clc1nc(NC2CCCC2)nc(N2CCOCC2)n1", "inhibition": "11.4%"}, {"smiles": "COc1cc(Br)cc(/C=N/c2ncn[nH]2)c1O", "inhibition": "48.7% (active)"}, {"smiles": "CCOC(=O)CCCNC(=O)COC(=O)c1cc(Br)c(Br)s1", "inhibition": "10.3%"}, {"smiles": "Cc1ccc(/C=C/C(=O)OCC(=O)NCc2ccc(Cl)cc2)o1", "inhibition": "-3.46%"}, {"smiles": "O=C(N/N=C/c1ccc(Cl)cc1)c1nc2ccc([N+](=O)[O-])cc2c(=O)[nH]1", "inhibition": "-0.404%"}, {"smiles": "COc1ccc(-c2cc(-c3ccc(N)cc3)nc(N)c2C#N)cc1OC", "inhibition": "41% (active)"}, {"smiles": "Cc1ccc2nc(-c3ccc(SCC(=O)Nc4cc(C)on4)nc3)[nH]c2c1", "inhibition": "42.6% (active)"}, {"smiles": "O=C(COC(=O)c1ccccc1)c1ccc2c(c1)OCCO2", "inhibition": "3.76%"}, {"smiles": "N/C(=N\\OC(=O)c1cc(-c2ccccc2)nc2ccccc12)c1ccncc1", "inhibition": "61.8% (active)"}, {"smiles": "Cc1cc(-c2ccccc2)nc(N2CCC(C(=O)NC34CC5CC(CC(C5)C3)C4)CC2)n1", "inhibition": "19.8%"}, {"smiles": "N#Cc1ccccc1NC(=O)COc1c(Br)cc(Br)c2cccnc12", "inhibition": "13.8%"}, {"smiles": "Cc1ccc(C(=O)O/N=C(\\N)c2ccccn2)cc1Cl", "inhibition": "28.2%"}, {"smiles": "CN1CCN(S(=O)(=O)c2cccc(C(=O)Nc3sccc3C#N)c2)CC1", "inhibition": "-3.26%"}, {"smiles": "CCCN(CC1COc2ccccc2O1)C(=S)Nc1ccc(C)cc1", "note": "(stereo not drawn)", "inhibition": "30.5%"}, {"smiles": "CCn1c(CNS(=O)(=O)c2ccc(Cl)cc2)n[nH]c1=S", "inhibition": "-9.99%"}, {"smiles": "CCCCn1c(=O)c(CCC(=O)OCC(=O)Nc2ccc(C)c(Cl)c2)nc2ccccc21", "inhibition": "-6.83%"}, {"smiles": "CCOc1ccc(CN2CCN(Cc3c[nH]c4ccccc34)CC2)cc1", "inhibition": "-10.6%"}, {"smiles": "Cc1c(CC(=O)N2CCN(C(=O)C3COc4ccccc4O3)CC2)c(=O)oc2c(O)c(O)ccc12", "note": "(stereo not drawn)", "inhibition": "14.5%"}, {"smiles": "S=c1[nH]nc(CSCc2ccc(Cl)cc2Cl)n1-c1ccccc1", "inhibition": "38.8%"}, {"smiles": "CC1CN(C(=O)c2ccc([N+](=O)[O-])s2)CC(C)O1", "note": "(stereo not drawn)", "inhibition": "6.54%"}, {"smiles": "Cc1cccc(-n2c(C)cc(/C=N/NC(N)=S)c2C)c1", "inhibition": "-24.1%"}, {"smiles": "COc1ccccc1CNC(=O)C1CCN(C(=O)[C@@H]2Cc3ccccc3CN2)CC1", "inhibition": "6.93%"}, {"smiles": "CC(C)C(NC(=O)C1CCC(C(C)(C)C)CC1)C(=O)NCCCN1CCCCC1", "note": "(stereo not drawn)", "inhibition": "6.75%"}, {"smiles": "COc1ccc(CCNC(=O)CSc2nnc(-c3cccc(F)c3)o2)cc1OC", "inhibition": "1.74%"}, {"smiles": "CCOCCCn1c(SCC(=O)Nc2cc(OC)ccc2OC)nc2ccccc2c1=O", "inhibition": "11.4%"}, {"smiles": "O=C(O)Cc1csc(NC(=O)CSc2nnnn2-c2ccc(O)cc2)n1", "inhibition": "-3.77%"}, {"smiles": "COc1ccc(Nc2nc(N)nc(CSC(=S)N3CCC(C)CC3)n2)cc1", "inhibition": "44.5% (active)"}, {"smiles": "Cc1ccc(C(C[N+](=O)[O-])c2c(C)cc3ccccn23)cc1", "note": "(stereo not drawn)", "inhibition": "21.6%"}, {"smiles": "Cc1[nH]n(C(N)=S)c(=O)c1N=Nc1ccc(Cl)cc1Cl", "inhibition": "50.4% (active)"}, {"smiles": "CCCn1c(C)cc(-c2csc(NC(=O)CCc3nc4ccccc4c(=O)[nH]3)n2)c1C", "inhibition": "-24.7%"}, {"smiles": "O=C(c1snnc1-c1ccccc1)N1CCOCC1", "inhibition": "15.4%"}, {"smiles": "COc1ccc(NC(=O)CC2C(=O)NC3CCCCC3N2C(=O)c2ccc(F)cc2)cc1", "note": "(stereo not drawn)", "inhibition": "-3.23%"}]}]}
